BJeLR viability: BJeLR cell viability loss, primary screen, luminescence, CellTiterGlo ATP. BJeLR fibroblasts viability, 48 h; HRASV12, hTERT and SV40 LT/ST transformed. viability loss activity score, % (test concentration not listed). hit rate 0.64% among 30,000; in the data active = viability loss activity score above about 50%; inconclusive = no clear call, values can overlap the other calls; inactive = below about 35%;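 also: higher score means fewer live cells and less ATP luminescence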
A1 inh: inducers of caspase activity in MEF A1-2A-BIM cells, primary screen, A1 inhibitor project, cell-based, CaspaseGlo luminescence; caspase-Glo luminescence, 3 h; percent of clofoctol signal, DMSO as zero; hit rate 0.51% among 21,000; caspase activation, % (concentration not given with the values);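 active = most replicate scores above 10, or exactly half above 10 with mean activity above 10; inconclusive = mean activity below 10 while half the replicates exceed 10; inactive = most replicate scores below 10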;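 also: effector caspase 3 and 7 activity cleaving a DEVD luciferin substrate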
The depositor's hits bear a star. In the library only some 0.89% were active in any assay of this set; here they are far more common.

Cc1ccc(C(=O)NCCC2=CCCCC2)cc1 was read as BJeLR viability 1 and A1 inh -6.
Screening O=c1c(C=NCCc2ccccc2)c(NCCc2ccccc2)nc2ccccn12 returned BJeLR viability -1.
`COc1c(O)cc2c(c1OC)CC(=O)CCC2` gave BJeLR viability -3 and A1 inh 0.
For CCN(CC)c1ccc(/C=C2\CCc3ccccc3C2=O)cc1 the results were BJeLR viability 41.
For C=C1C(=O)O[C@H]2[C@H]1[C@@H](OC(=O)/C(C)=C/C)C(OC(C)=O)/C(C(=O)OC)=C\CC[C@@]1(C)O[C@H]21 (stereo not given in full) the results were BJeLR viability 61* and A1 inh 2.
For C/C=C(/C)C(=O)O[C@H]1CC(C)(C)C[C@H]2C3=CCC4[C@@]5(C)CC[C@H](O[C@@H]6O[C@H](C(=O)O)[C@@H](O[C@@H]7O[C@H](CO)[C@H](O)[C@H](O)[C@H]7O[C@@H]7O[C@H](CO)[C@@H](O)[C@H](O)[C@H]7O)[C@H](O)[C@H]6O[C@@H]6O[C@@H](C)[C@H](O)[C@@H](O)[C@H]6O)C(C)(C)C5CC[C@@]4(C)[C@]3(C)C[C@@H](O)[C@@]12CO (stereo not given in full) the results were BJeLR viability 127* and A1 inh -4.
Cc1cc2ccccc2n1CCNC(=O)C12CC3CC(CC(C3)C1)C2 was read as BJeLR viability 8.
`CCOc1ccc(C(=O)Nc2cc(C)ccn2)cc1` gave BJeLR viability 90* and A1 inh -7.
`C=C1C(=O)O[C@H]2[C@H]1[C@@H](OC(=O)C(C)(O)CCl)C(OC(C)=O)/C(C(=O)OC)=C\CC[C@@]1(C)O[C@H]21` (stereo not given in full) gave BJeLR viability 50* and A1 inh 3.
O=C(Sc1ccccn1)N1c2ccccc2Sc2ccccc21 was read as BJeLR viability 4 and A1 inh 0.
C[C@H]1CC[C@@H]2[C@@H](C(=O)c3c(O)c([C@]4(O)CC[C@@H](O)[C@H]5O[C@H]54)c[nH]c3=O)[C@@H](C)C=C[C@H]2C1 was read as BJeLR viability 54* and A1 inh 3.
For C=C(CO)C(=O)O[C@H]1C[C@@]23O[C@@H]2CC/C(=C/[C@H]2OC(=O)C(=C)[C@H]12)CO[C@@H]3O the results were BJeLR viability -2 and A1 inh 0.
For C=C1C(=O)O[C@@H]2C=C(C)[C@@H]3CC[C@@](C)(O)[C@@H]3C[C@H]12 the results were BJeLR viability -12 and A1 inh -1.
For CSc1cccc(NC(=S)NCCN(C2CCCCC2)C2CCCC2)c1 the results were BJeLR viability 5 and A1 inh 0.
`COc1ccc(/C=C2\C(=O)C3(C)CCC2C3(C)C)cc1` (stereo not given) gave BJeLR viability -3 and A1 inh 1.
O[C@@H]1[C@@H](O)C=C2CCN3Cc4cc5c(cc4[C@H]1C23)OCO5 (stereo not given in full) was read as BJeLR viability 24 and A1 inh -1.
For O=C(COc1nnc(SCCS(=O)(=O)c2ccc(F)cc2)n1C1CC1)c1ccc(F)cc1 the results were BJeLR viability 3 and A1 inh 0.
For CC12CC3(C)CC(C)(C1)CC(C(=O)O)(C2)C3 the results were BJeLR viability -3 and A1 inh 0.
For CCOc1ccc(C(=O)NCC(=O)n2nc(C)cc2C)cc1 the results were BJeLR viability 1 and A1 inh -4.
COc1cccc2sc(=NC(=O)Cc3cccc4ccccc34)n(C)c12 was read as BJeLR viability 5 and A1 inh 10*.
`O=C1C=CC(O)(/C=C/C(=O)O[C@@H]2[C@@H](O)[C@H](Oc3ccc(O)cc3)O[C@H](CO)[C@H]2O)C=C1` gave BJeLR viability -2 and A1 inh 0.
Screening CCSc1n[nH]c(-c2c(Cl)c(CC)nn2C)n1 returned BJeLR viability 9 and A1 inh -1.
Screening C[N+]1(CC(O)CN2CCCC2=O)CCCCCC1 (stereo not given) returned BJeLR viability -8 and A1 inh 1.
CCc1ccc(NC(=O)C(C)N2C(=O)c3ccccc3C2=O)cc1 (stereo not given) was read as BJeLR viability 5.
CC(=O)NCCSc1nc(-c2cccs2)cc(-c2ccc(F)cc2)c1C#N was read as BJeLR viability -9 and A1 inh 10*.
CC(C)(C)C(=O)Nc1ccc2c(c1)C(=O)C(=O)c1ccccc1-2 was read as BJeLR viability 132* and A1 inh -2.
`CCC(C)NC(=O)C1CCCN(S(=O)(=O)c2ccc(C)cc2)C1` (stereo not given) gave BJeLR viability 4 and A1 inh 1.
c1cncc(-c2noc(-c3cccs3)n2)c1 was read as BJeLR viability 2 and A1 inh -5.
`CCCOc1ccc(/C=C/C(=O)Nc2ccc(S(=O)(=O)Nc3ncccn3)cc2)cc1` gave BJeLR viability 1 and A1 inh 0.
`N#Cc1c(N)nc(Sc2ccc(Cl)cc2)c(C#N)c1-c1ccccc1` gave BJeLR viability 6 and A1 inh 42*.
`CCc1ccc(NC(=S)N(CCCN2CCCCC2)Cc2cccs2)cc1` gave BJeLR viability 0.
`Cc1ccc(-c2csc(-c3ccc(C(F)(F)F)cc3)n2)cc1` gave BJeLR viability 1 and A1 inh 0.
For Cc1[nH]c2ccccc2c1C(O)c1cccnc1 (stereo not given) the results were BJeLR viability -2 and A1 inh 1.
Screening O=C(NC1CCCCC1)N1c2ccccc2CCc2ccccc21 returned BJeLR viability -1 and A1 inh 0.
COc1cccc(-c2cc(NCc3ccc4c(c3)OCO4)nc(N)n2)c1 was read as BJeLR viability 60* and A1 inh 3.
`CC(C)(C)C(=O)CSc1nnc(-c2cc(OCC(F)(F)F)ccc2OCC(F)(F)F)o1` gave BJeLR viability 0 and A1 inh 0.
`CN1C(=O)[C@@]2(Cc3ccccc3)SSS[C@]1(CO)C(=O)N2C` gave BJeLR viability 87* and A1 inh 31*.
`COc1cc(C2Nc3ccccc3S2)cc(OC)c1OC` (stereo not given) gave BJeLR viability -3 and A1 inh 2.
Screening COc1cc2c(c(OC)c1OC)-c1ccc(OC)c(=O)cc1[C@@H](NC(C)=O)CC2 returned BJeLR viability 60* and A1 inh 2.
`CCCCS(=O)CSc1nc(-c2cccs2)cc(-c2ccccc2)c1C#N` (stereo not given) gave BJeLR viability -6 and A1 inh 0.
COc1cc(NC(=O)COc2cc(C)c(Cl)c(C)c2)ccc1NC(=O)c1cc2ccccc2o1 was read as BJeLR viability 7 and A1 inh 17*.
Screening COc1cc(Nc2nc(SCC(=O)c3ccc(O)c(O)c3)nc3ccccc23)cc(OC)c1 returned BJeLR viability 5 and A1 inh 0.
For CC(C)Cn1c2ccc(Br)cc2c2nc3ccccc3nc21 the results were BJeLR viability 7 and A1 inh 0.
Screening C=C1C(C2(C)C=CC(=O)C(C)(C)C2CC(=O)OC)CC[C@@]2(C)[C@H](c3ccoc3)OC(=O)C3OC132 (stereo not given in full) returned BJeLR viability 91* and A1 inh 0.
Cn1cccc1/C=C1\CCc2ccccc2C1=O was read as BJeLR viability 73*.
CC1OC(OC2C(C(=O)O)OC(O[C@H]3CC[C@@]4(C)C(CC[C@]5(C)C4CC=C4C6CC(C)(C)CC[C@]6(C(=O)OC6OC(CO)C(O)C(O)C6O)CC[C@]45C)C3(C)C)C(O)C2O)C(OC2OCC(O)C(O)C2O)C(O)C1O (stereo not given in full) was read as BJeLR viability -2 and A1 inh 0.
Screening O=C(c1ccccc1)c1ccc(-c2ccccc2)cc1 returned BJeLR viability -3 and A1 inh -2.

Screening data from PubChem BioAssay.
